The values below come from PubChem BioAssay (NCI).

Compounds without any hit were thinned out: in the full panel of roughly 83,000, 20% have a hit.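 Note: values are percent growth. 100 is the growth of untreated cells, values between 100 and 0 indicate rising inhibition; between -100 and 0 indicates cell death.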 Values without a mark were called inactive. The source made the active and inactive calls. How the source made its calls: active means growth percent below 10; inactive means the rest.

Common to all, as to test: NCI-60 one-dose screen, 48 h (100 = growth as untreated, 0 = no growth, -100 = all killed)
Conditions in all cases: 10 µM unless noted

Assay [1] relates to HCT-15 colon.
For assay [2], the system named is HT29 colon.
For assay [3], the system named is SNB-19 CNS.
Assay [4] concerns U251 CNS.
Assay [5] concerns PC-3 prostate.
The test system of assay [6] is SK-MEL-5 melanoma.
Assay [7] concerns UACC-62 melanoma.
Assay [8] has as its system LOX IMVI melanoma.
Assay [9] concerns SK-MEL-28 melanoma.
The subject of assay [10] is SK-MEL-2 melanoma.
The subject of assay [11] is EKVX NSCLC.
Assay [12] concerns SN12C renal.
For assay [13], the system named is UO-31 renal.
In assay [14] the test system is TK-10 renal.
The test system of assay [15] is ACHN renal.
Assay [16] deals with CAKI-1 renal.
Assay [17] has as its system CCRF-CEM leukemia.
The subject of assay [18] is MOLT-4 leukemia.
Assay [19] relates to SNB-75 CNS.
The subject of assay [20] is A498 renal.

Regarding `O=S(=O)(NCCCNc1nccc(-c2c(-c3cccc(O)c3)nc3occn23)n1)c1ccc(F)cc1`, the growth in [1] was 90.2%; in [2], 36.3%; in assay [3] it was 113%; in [4], 95.3%; in [5], 81.4%; in [6] it was 35.7%. For the same compound, the growth was -1.99% (active) in assay [7]; 44.4% in assay [8]; 33.7% in assay [9]; 50.6% in assay [10]; 101% in assay [11]; 74.9% in assay [12]. In addition, the growth in assay [13] was 92.1%; in assay [14], 116%; in [15], 79.1%; in [16], 72.2%; in [17], 89%; in [18], 70%.
Consider `CCC(=O)c1ccc(O)c(OC)c1`, for which the growth in assay [1] was 111%; in [2] it was 103%; in [4] it was 93.9%; in [5] it was 92.4%; in assay [6] it was 98.6%; in assay [7], 95.5%. Further, the growth is 102% in assay [8]; 97.8% in assay [9]; 103% in assay [10]; 114% in assay [11]; 94.9% in assay [12]; 101% in assay [13]. In addition, the growth in [14] is 99.2%; in assay [15], 103%; in assay [16] it was 100%; in [17], 91%; in assay [18] it was 101%.
Take `CN(Cc1ccccc1)c1nc(Cl)c(C2CC(c3ccc(Cl)cc3)=Cc3[nH][nH]c(=O)c32)s1` (centres undefined): the growth in assay [1] is 90.1%; in assay [19] it was 88.1%; in [3] it was 104%; in [4], 93.4%; in assay [5], 79.7%; in assay [6], 88.2%. Further, the growth is 89% in [7]; 79.9% in [8]; 103% in assay [9]; 99.7% in assay [10]; 99.6% in [11]; 89.4% in assay [12]. Moreover, the growth in [13] was 69.2%; in [14], 99.1%; in assay [15], 93.5%; in assay [16], 86.2%; in assay [20], 111%; in assay [17], 106%. Moreover, in [18], the growth was 96.3%.
As for `COc1ccc(-c2c(-c3ccccc3)noc2N)cc1OC`, the growth is 100% in [1]; 101% in [2]; 109% in [3]; 98% in assay [4]; 98.8% in [5]; 97.3% in assay [6]. For the same compound, the growth in assay [7] is 95%; in assay [8], 105%; in assay [9], 112%; in assay [10], 98.5%; in assay [11] it was 99.7%; in assay [12], 105%. Moreover, the growth in assay [13] was 91.5%; in assay [14], 111%; in assay [15], 133%; in assay [16] it was 110%; in [20], 123%; in [17] it was 98.1%. Besides, in assay [18], the growth is 99.3%.
For `CN(C)c1ccc(-c2c(C#N)c(N)n3nc(N)c(C#N)c3c2C#N)cc1`, the growth in assay [1] is 81.8%; in assay [2], 83.5%; in assay [3], 95.4%; in [4], 90.1%; in [5], 76.6%; in assay [6], 71.1%. Also, the growth in assay [7] was 113%; in [8] it was 8.51% (active); in assay [9] it was 96.3%; in assay [10] it was 88.3%; in assay [11], 76.5%; in assay [12], 72.3%. Also, the growth is 75.5% in [13]; 82.4% in assay [14]; 86.5% in assay [15]; 106% in [20]; 94% in assay [17]; 90% in [18].
Take `CC(C)(O)C1CCCN1C(=O)c1ccccc1I` (centres undefined): the growth in assay [1] was 98.7%; in [19], 100%; in assay [3], 78.2%; in assay [4] it was 98.3%; in assay [5], 80.7%; in assay [6], 92.9%. Further, the growth in assay [7] was 64.3%; in assay [8] it was 101%; in [9], 105%; in [10], 132%; in assay [11] it was 97.7%; in assay [12] it was 95%. Also, the growth in assay [13] is 82.7%; in assay [14] it was 107%; in assay [15], 105%; in assay [16] it was 88.2%; in assay [20], 73.6%; in [17], 41.1%. Also, the growth in [18] was -67.6% (active).
On to `COc1cc(/C=C/C(=O)c2ccc(Nc3ncnc4ccccc34)cc2)cc(OC)c1`, for which the growth is 45.7% in assay [1]; -38.1% (active) in [2]; 62% in assay [3]; 34.2% in [4]; 43.9% in assay [5]; 90.8% in assay [6]. The growth in assay [7] is 76.9%; in assay [8], 5.65% (active); in [9] it was 86.3%; in assay [10], 112%; in [11] it was 79.3%; in assay [12], 71.3%. Moreover, the growth in assay [13] is 51.2%; in [14], 79.1%; in assay [16], 69.3%; in assay [20] it was 85.9%; in assay [17] it was 20.6%; in assay [18], 19.1%.
Consider `NC(=O)c1ccc[n+](CC(=O)N2CCN(c3cc4c(cc3F)c(=O)c(C(=O)O)cn4C3CC3)CC2)c1`, for which the growth in [1] was 81.8%; in [2], 99.3%; in assay [3], 92.6%; in assay [4], 88.4%; in assay [5] it was 88.9%; in [6], 93.7%. Moreover, the growth in [8] was 43%; in assay [9] it was 75.8%; in assay [10], 95.9%; in [11], 106%; in [12], 58%; in assay [13] it was 74.3%. Also, the growth in [14] is 116%; in [15] it was 84.5%; in [16], 96.9%; in assay [20], 101%; in [17] it was -25.2% (active); in assay [18], 26.6%.
For `CO[C@@H]1[C@H](N(C)C(=O)c2ccccc2)C[C@@H]2O[C@]1(C)n1c3ccccc3c3c4c(c5c6ccccc6n2c5c31)C(=O)NC4=O`, the growth in assay [1] is 25%; in [2], 42.8%; in [3], 63.6%; in assay [4], 44.3%; in assay [5], 26.3%; in assay [6], 40%. For the same compound, the growth is 34.1% in [7]; 31.4% in assay [8]; 83.1% in assay [9]; 55.1% in assay [10]; 27.9% in assay [11]; 33.4% in assay [12]. Also, the growth is -35.6% (active) in assay [13]; -20.3% (active) in assay [14]; 35.4% in assay [15]; -10.8% (active) in assay [16]; 44.5% in assay [17]; 32.8% in [18].
